Results published in PubChem BioAssay AID1159580 (chemical genetic matrix, 2015).
Several values for one entry are separate records, joined by “and”; a condition that tells them apart may be missing. Equal entries are not always repeated. Screen size: about 5,500 compounds; about 2,000 (36%) were called active. Inconclusive results (about 18%) are left out. No stated cut-off is given here; in the data, active means normalized growth mostly below about 0.91 (no sharp cut-off); inconclusive means no clear call, values can overlap the other calls; inactive means mostly above about 0.92. This is one part of the list.

Assay: chemical genetic growth profiling, strain panel (AID 1159580);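 further: tested at 20 µM; growth read once vehicle control cultures reached saturation at 30 °C; 1 = growth at the plate median or of vehicle wells; lower values mean less growth of the strain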
Settings: S. cerevisiae deletion strains, growth OD

Measured: normalized growth

COc1cc2c(cc1OC)C1Cc3ccc(OC)c(OC)c3CN1CC2 (stereo unspecified)
inactive: locus YAL021C, strain ccr4, hits give low values 0.983 | locus YAL026C, strain drs2, hits give low values 0.972 | locus YAL030W, strain snc1, hits give low values 0.983 | locus YBL061C, strain skt5, hits give low values 0.976 | locus YBR009C, strain hhf1, hits give low values 0.972 | locus YBR021W, strain FUR4, hits give low values 0.981 | locus YBR023C, strain chs3, hits give low values 0.968 | locus YBR171W, strain sec66, hits give low values 0.965 | locus YBR229C, strain ROT2, hits give low values 0.985 | locus YBR231C, strain swc5, hits give low values 0.983 | locus YBR279W, strain paf1, hits give low values 0.983 | locus YCL011C, strain gbp2, hits give low values 0.985 | locus YCL016C, strain dcc1, hits give low values 0.999 | locus YCL029C, strain bik1, hits give low values 0.998 | locus YCL061C, strain MRC1, hits give low values 0.983 | locus YCL069W, strain vba3, hits give low values 0.955 | locus YCR088W, strain abp1, hits give low values 0.979 | locus YDL005C, strain med2, hits give low values 0.974 | locus YDL035C, strain GPR1, hits give low values 1 | locus YDL040C, strain nat1, hits give low values 0.987 | locus YDL074C, strain BRE1, hits give low values 0.989 | locus YDL101C, strain DUN1, hits give low values 1 | locus YDL134C, strain PPH21, hits give low values 1.03 | locus YDL185W, strain tfp1, hits give low values 0.984 | locus YDL192W, strain arf1, hits give low values 0.991 | locus YDR001C, strain nth1, hits give low values 0.984 | locus YDR069C, strain doa4, hits give low values 0.972 | locus YDR101C, strain arx1, hits give low values 0.988 | locus YDR137W, strain rgp1, hits give low values 0.967 | locus YDR159W, strain sac3, hits give low values 0.972 | locus YDR162C, strain NBP2, hits give low values 1.06 | locus YDR195W, strain ref2 0.955 | locus YDR297W, strain sur2, hits give low values 0.975 | locus YDR318W, strain mcm21, hits give low values 1 | locus YDR334W, strain swr1, hits give low values 0.965 | locus YDR335W, strain msn5, hits give low values 0.97 | locus YDR388W, hits give low values 0.985 | locus YDR392W, strain spt3, hits give low values 0.982 | locus YDR502C, strain sam2, hits give low values 1 | locus YEL003W, strain gim4, hits give low values 0.978 | locus YEL037C, strain rad23, hits give low values 0.982 | locus YEL061C, strain CIN8 (second series), hits give low values 0.95 | locus YEL061C, strain CIN8, hits give low values 1.02 | locus YER015W, strain faa2, hits give low values 0.984 | locus YER016W, strain bim1, hits give low values 0.97 | locus YER110C, hits give low values 0.982 | locus YER111C, strain swi4, hits give low values 0.973 | locus YER155C, strain BEM2 (second series), hits give low values 0.972 | locus YER155C, strain BEM2, hits give low values 0.988 | locus YER167W, strain BCK2, hits give low values 0.998 | locus YFR010W, strain ubp6, hits give low values 0.96 | locus YGL078C, strain dbp3, hits give low values 0.985 | locus YGL086W, strain mad1, hits give low values 0.955 | locus YGL167C, strain pmr1, hits give low values 0.978 | locus YGL173C, strain kem1, hits give low values 0.987 | locus YGL227W, strain vid30, hits give low values 0.979 | locus YGL240W, strain doc1, hits give low values 0.973 | locus YGL248W, strain PDE1, hits give low values 1.03 | locus YGL253W, strain hxk2, hits give low values 0.97 | locus YGR135W, strain pre9, hits give low values 1.01 | locus YGR252W, strain gcn5, hits give low values 1.01 | locus YHR013C, strain ard1, hits give low values 0.977 | locus YHR027C, strain rpn1, hits give low values 1 | locus YHR030C, strain SLT2, hits give low values 0.996 and 0.965 | locus YHR079C, strain IRE1 (second series), hits give low values 0.995 | locus YHR079C, strain IRE1, hits give low values 0.979 | locus YHR094C, strain hxt1, hits give low values 0.978 | locus YHR129C, strain ARP1, hits give low values 1 | locus YHR142W, strain chs7, hits give low values 0.976 | locus YHR200W, strain rpn10, hits give low values 0.992 | locus YIL066C, strain RNR3, hits give low values 1.02 | locus YIL073C, strain SPO22, hits give low values 1.05 | locus YIL125W, strain kgd1, hits give low values 1 | locus YIR030C, strain dcg1, hits give low values 0.987 | locus YJL092W, strain hpr5, hits give low values 0.952 | locus YJL095W, strain BCK1 (second series), hits give low values 0.975 | locus YJL095W, strain BCK1, hits give low values 1.04 and 0.988 | locus YJL115W, strain asf1, hits give low values 0.967 | locus YJL129C, strain trk1, hits give low values 0.956 | locus YJL134W, strain LCB3, hits give low values 0.983 | locus YJL154C, strain vps35, hits give low values 0.981 | locus YJL164C, strain tpk1, hits give low values 0.99 | locus YJL166W, strain qcr8, hits give low values 0.99 | locus YJL168C, strain set2, hits give low values 0.989 | locus YJL187C, strain SWE1 (second series), hits give low values 1.01 | locus YJR043C, strain POL32, hits give low values 1.01
